Results on five compounds are retold here after PubChem BioAssay (EPA / NIEHS).

A short description of assay [1]: ACEA_ER_80hr: ACEA Biosciences xCELLigence Real-Time Cell Analysis on Estrogen Receptor Agonism for Proliferation (AID 2282667; active = hit-call score of the fitted dose curve at least 0.9, where 1 is the maximum). Particulars: T47D proliferation, impedance (xCELLigence), 80 h. In outline: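 T47D human breast cells were seeded on electrode plates, monitored overnight, then exposed continuously to compounds in eight-point 1:4 dilutions from 100 uM (max 0.5% DMSO). Impedance-based growth was read at 80 h, fitted upward relative to DMSO.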

Assay [2] is described as follows: ATG_CRE_CIS: Attagene CIS-FACTORIAL HepG2 Assay for human cAMP Responsive Element (CRE) binding protein 3 (AID 2282926). Particulars: HepG2 CRE cis-reporter, Attagene multiplexed mRNA; actives raise or lower the signal. Summed up: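 Capillary electrophoresis of 6-FAM-labelled, HpaI-digested PCR products quantified reporter transcripts. These came from HepG2 transiently transfected with cis-element reporters and exposed to test chemicals for 24 hours, with DMSO defining baseline activity.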

In assay [3] the target is CCAAT/enhancer-binding protein beta (Homo sapiens) (UniProt P17676). The assay can be described thus: ATG_C_EBP_CIS: Attagene CIS-FACTORIAL HepG2 Assay for human CCAAT/Enhancer Binding Protein (C/EBP) beta (AID 2282927). Particulars: HepG2 Attagene cis-factorial transcription factor reporter; actives raise or lower the signal. In outline:
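Transiently transfected HepG2 (MRTU library, endogenous TF-driven promoters); 24 h dosing; total RNA → oligo(dT) RT → PCR → 6-FAM primer extension → HpaI digest → CE; fit bidirectionally vs DMSO.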

Assay [4] is described as follows: ATG_CMV_CIS: Attagene CIS-FACTORIAL HepG2 Assay for human CMV (Internal Marker) (AID 2282928).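 Also: endpoint acts as a background internal control marker rather than a target.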 The settings on record: HepG2 CMV promoter reporter, transcription factor profiling; actives raise or lower the signal. Summed up:
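Fluorescence intensity of RT-PCR-derived reporter fragments, resolved by capillary electrophoresis, gives the signal. HepG2 liver cells bearing transfected cis-element reporters were treated 24 h; activity in either direction was fit relative to DMSO-treated controls.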

Assay [5] is described as follows: ATG_DR4_LXR_CIS: Attagene CIS-FACTORIAL HepG2 Assay for human Liver X Receptor (LXR), DR4 submotif (AID 2282929). The settings on record: HepG2 Attagene DR4 cis-reporter, mRNA transcription; actives raise or lower the signal. Summed up: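 Endogenous factor activity at a DR4 cis-element is read as reporter mRNA in transiently transfected HepG2 cells. Exposure lasts 24 h; transcripts are amplified, fluorescently labelled and sized by capillary electrophoresis, with DMSO as baseline.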

The target of assay [6] is Aryl hydrocarbon receptor (Homo sapiens) (UniProt P35869). The assay can be described thus: ATG_Ahr_CIS: Attagene CIS-FACTORIAL HepG2 Assay for human Aryl Hydrocarbon Receptor (Ahr) (AID 2282930). Particulars: HepG2 AhR cis-factorial reporter transcription; actives raise or lower the signal. Summed up: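 Read-out: reporter mRNA quantified by RT-PCR with fluorescent primer extension and capillary electrophoresis. Human HepG2 liver cells carried transfected cis-promoter reporter units and were exposed to chemical for 24 h; gain or loss fitted relative to DMSO.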
Chain of Aryl hydrocarbon receptor (Homo sapiens) (P35869 whole entry, looked up): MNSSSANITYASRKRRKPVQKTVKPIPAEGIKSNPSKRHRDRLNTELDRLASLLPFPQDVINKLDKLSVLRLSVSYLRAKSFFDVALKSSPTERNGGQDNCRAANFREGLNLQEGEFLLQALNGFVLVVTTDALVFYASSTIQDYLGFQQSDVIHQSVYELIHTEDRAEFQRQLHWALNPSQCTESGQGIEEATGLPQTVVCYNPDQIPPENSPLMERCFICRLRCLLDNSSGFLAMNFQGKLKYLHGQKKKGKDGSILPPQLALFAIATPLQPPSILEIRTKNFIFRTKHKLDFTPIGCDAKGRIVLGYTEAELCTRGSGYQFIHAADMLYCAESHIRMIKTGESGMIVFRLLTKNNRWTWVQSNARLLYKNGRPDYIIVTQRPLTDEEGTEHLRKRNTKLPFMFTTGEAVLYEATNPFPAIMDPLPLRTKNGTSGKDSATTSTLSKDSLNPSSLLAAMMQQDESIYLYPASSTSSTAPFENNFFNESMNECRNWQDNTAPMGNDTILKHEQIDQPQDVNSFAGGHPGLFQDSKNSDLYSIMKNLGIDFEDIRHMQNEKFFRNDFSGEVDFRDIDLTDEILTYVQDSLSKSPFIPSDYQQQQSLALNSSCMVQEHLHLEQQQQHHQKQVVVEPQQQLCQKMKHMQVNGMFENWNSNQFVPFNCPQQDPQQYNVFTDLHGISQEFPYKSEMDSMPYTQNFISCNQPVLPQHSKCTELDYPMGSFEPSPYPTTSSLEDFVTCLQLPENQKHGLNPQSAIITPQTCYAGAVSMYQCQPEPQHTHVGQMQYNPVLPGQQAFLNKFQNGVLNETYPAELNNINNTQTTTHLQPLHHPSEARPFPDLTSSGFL

A short description of assay [7]: ATG_AP_1_CIS: Attagene CIS-FACTORIAL HepG2 Assay for human Activator Protein 1 (AP-1) (AID 2282931). The settings on record: HepG2 Attagene cis-factorial AP-1 reporter mRNA; actives raise or lower the signal. In outline:
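Fluorescence of labelled PCR fragments separated by capillary electrophoresis gives reporter mRNA levels. HepG2 with transfected cis-regulated reporter units, 24 h exposure; DMSO serves as baseline for bidirectional curve fits.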

A short description of assay [8]: ATG_AP_2_CIS: Attagene CIS-FACTORIAL HepG2 Assay for human Activator Protein 2 (AP-2) (AID 2282932). The settings on record: HepG2 AP-2 cis-reporter, Attagene transcription factor profiling; actives raise or lower the signal. In outline:
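Liver-derived HepG2 line, cis-reporter system measuring endogenous factors; 24 h dosing; reporter mRNA detected by fluorescent RT-PCR and capillary electrophoresis.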

The nature of assay [9]: ATG_BRE_CIS: Attagene CIS-FACTORIAL HepG2 Assay for human Bone Morphogenetic Protein (BMP) Response Element (BRE) (AID 2282933). The settings on record: HepG2 BMP response element reporter, Attagene transcription factor profiling; actives raise or lower the signal. In outline: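 A HepG2 multiplex reporter system measured inducible reporter mRNA 24 h post-dosing. Detection: RT-PCR, 6-FAM primer extension, HpaI digestion, capillary electrophoresis. Activity fitted bidirectionally relative to DMSO.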

Assay [10] deals with Retinoic acid receptor alpha (Homo sapiens) (UniProt P10276). The assay can be described thus: ATG_DR5_RAR_CIS: Attagene CIS-FACTORIAL HepG2 Assay for human Retinoic Acid Receptor Alpha (RARE), DR5 submotif (AID 2282934). Particulars: HepG2 Attagene cis-factorial RARE DR5 reporter, mRNA; actives raise or lower the signal. In outline:
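Read-out: DR5-driven reporter transcript measured by RT-PCR, 6-FAM primer extension, HpaI digest and capillary electrophoresis. Human HepG2 liver cells carry transiently transfected cis-element reporter constructs; dosing lasts 24 h. Gain or loss of signal fitted against DMSO baseline.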

Assay [11] concerns the target Transcription factor E2F1 (Homo sapiens) (UniProt Q01094). The assay can be described thus: ATG_E2F_CIS: Attagene CIS-FACTORIAL HepG2 Assay for human E2F Transcription Factor 1 (AID 2282935). The settings on record: HepG2 Attagene cis-reporter, E2F reporter RNA transcripts; actives raise or lower the signal. In outline: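 Liver-derived HepG2 cells expressing transfected promoter-driven reporter units received test chemical for 24 hours. Signal gains or losses were fitted bidirectionally against DMSO.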

Assay [12] in a line: ATG_E_Box_CIS: Attagene CIS-FACTORIAL HepG2 Assay for human Enhancer Box (E-box) (AID 2282936). The settings on record: HepG2 E-box cis-reporter transcription, actives raise or lower the signal. In outline:
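In this cell-based setup, HepG2 cells bearing transfected promoter-driven reporter units were exposed to chemicals for 24 h; reporter transcripts were amplified, 6-FAM-labelled, cut with HpaI and sized by capillary electrophoresis.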

Assay [13] is described as follows: ATG_M_61_CIS: Attagene CIS-FACTORIAL HepG2 Assay for M61 Transcription Factor (Internal Marker) (AID 2282937). The settings on record: HepG2 Attagene CIS-FACTORIAL M61 internal marker reporter; actives raise or lower the signal. Summed up: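 This endpoint serves as an internal background control within a multiplexed HepG2 cis-reporter panel. Cells are exposed for 24 h; reporter mRNA is amplified, fluorescently labelled and sized by capillary electrophoresis, with DMSO as negative control.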

Assay [14] can be described thus: ATG_EGR_CIS: Attagene CIS-FACTORIAL HepG2 Assay for human Early Growth Response 1 (EGR1) (AID 2282938). The settings on record: HepG2 Attagene CIS-FACTORIAL EGR reporter mRNA; actives raise or lower the signal. In outline: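 HepG2, transient MRTU transfection (cis promoters), 24 h compound. RNA → RT (oligo-dT) → PCR → 6-FAM labelling → HpaI cut → CE fluorescence. Bidirectional fit, DMSO baseline.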

Assay [15] in a line: ATG_ERE_CIS: Attagene CIS-FACTORIAL HepG2 Assay for Estrogen Response Element (ERE) (AID 2282940). The settings on record: HepG2 ERE cis-reporter, Attagene RNA transcript; actives raise or lower the signal. Summed up: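 Human liver cells (HepG2) bearing transiently transfected, promoter-regulated reporter units were exposed 24 h. Reporter mRNA induction was detected by capillary electrophoresis of labelled RT-PCR products and fitted bidirectionally to DMSO.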

Assay [16] is described as follows: ATG_Ets_CIS: Attagene CIS-FACTORIAL HepG2 Assay for human Erythroblast Transformation Specific (ETS) (AID 2282941). The settings on record: HepG2 ETS cis-reporter transcription, actives raise or lower the signal. In outline:
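Multiplexed reporter transcript profiling: HepG2, 24 h treatment, total RNA to cDNA, PCR, 6-FAM labelling, HpaI cut, capillary electrophoresis. Gain- or loss-of-signal fitted against DMSO.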

Assay [17] has as its target Hepatocyte nuclear factor 3-beta (Homo sapiens) (UniProt Q9Y261). Kind of assay: ATG_FoxA2_CIS: Attagene CIS-FACTORIAL HepG2 Assay for human Forkhead box A2 (FOXA2) (AID 2282942). The settings on record: HepG2 cis-reporter transcription factor activity, 24 h; actives raise or lower the signal. In outline:
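Cells: HepG2, transient multiplex reporter transfection. Exposure 24 h. Detection: reporter-specific RT-PCR, fluorescent labelling, restriction digest, capillary electrophoresis. Analysis: bidirectional curve fit, DMSO as negative control.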

A short description of assay [18]: ATG_FoxO_CIS: Attagene CIS-FACTORIAL HepG2 Assay for human Forkhead box O (FoxO) (AID 2282943). Particulars: HepG2 Attagene cis-reporter, FoxO element, mRNA; actives raise or lower the signal. In outline:
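Read-out: fluorescence of 6-FAM-labelled reporter cDNA fragments resolved by capillary electrophoresis. Transiently transfected HepG2 cells were dosed for 24 h; activity fitted in both directions relative to DMSO controls.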

Assay [19] can be described thus: ATG_GATA_CIS: Attagene CIS-FACTORIAL HepG2 Assay for human GATA Binding Protein (AID 2282944). The settings on record: HepG2 GATA cis-element reporter, Attagene multiplex mRNA; actives raise or lower the signal. In outline:
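Transfected cis-reporter HepG2 cells were treated with chemicals for 24 hours. Total RNA was then converted to cDNA, amplified with reporter-specific primers and analysed by fluorescent capillary electrophoresis, using DMSO-treated wells as baseline.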

The nature of assay [20]: ATG_M_19_CIS: Attagene CIS-FACTORIAL HepG2 Assay for M19 Transcription Factor (Internal Marker) (AID 2282939). The settings on record: HepG2 Attagene CIS-FACTORIAL M19 internal marker reporter; actives raise or lower the signal. In outline:
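Chemical-treated HepG2 (24 h) with MRTU constructs; reporter transcripts detected by fluorescent RT-PCR fragment analysis on capillary electrophoresis. Internal background marker, DMSO as baseline.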

Records with an inconclusive call do not appear. Activity calls are given as the source filed them. The calls were made as follows, unless noted: active = hit-call score of the fitted dose curve at least 0.9, where 1 is the maximum; inactive = score below 0.9.

Chain of Retinoic acid receptor alpha (Homo sapiens) (P10276 whole entry, looked up): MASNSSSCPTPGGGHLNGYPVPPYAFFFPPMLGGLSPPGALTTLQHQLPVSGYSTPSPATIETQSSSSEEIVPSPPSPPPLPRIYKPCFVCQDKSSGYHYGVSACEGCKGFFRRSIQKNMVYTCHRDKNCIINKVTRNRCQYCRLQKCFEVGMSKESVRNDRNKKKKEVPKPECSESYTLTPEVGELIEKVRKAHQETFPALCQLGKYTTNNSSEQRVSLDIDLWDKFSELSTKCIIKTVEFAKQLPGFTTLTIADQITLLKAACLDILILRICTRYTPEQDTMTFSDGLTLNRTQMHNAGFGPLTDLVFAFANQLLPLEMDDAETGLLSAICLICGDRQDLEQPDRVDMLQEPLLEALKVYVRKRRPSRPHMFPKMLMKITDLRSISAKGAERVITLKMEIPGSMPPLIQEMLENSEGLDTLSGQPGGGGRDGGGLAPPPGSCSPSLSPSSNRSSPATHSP
Chain of Transcription factor E2F1 (Homo sapiens) (Q01094 whole entry, looked up): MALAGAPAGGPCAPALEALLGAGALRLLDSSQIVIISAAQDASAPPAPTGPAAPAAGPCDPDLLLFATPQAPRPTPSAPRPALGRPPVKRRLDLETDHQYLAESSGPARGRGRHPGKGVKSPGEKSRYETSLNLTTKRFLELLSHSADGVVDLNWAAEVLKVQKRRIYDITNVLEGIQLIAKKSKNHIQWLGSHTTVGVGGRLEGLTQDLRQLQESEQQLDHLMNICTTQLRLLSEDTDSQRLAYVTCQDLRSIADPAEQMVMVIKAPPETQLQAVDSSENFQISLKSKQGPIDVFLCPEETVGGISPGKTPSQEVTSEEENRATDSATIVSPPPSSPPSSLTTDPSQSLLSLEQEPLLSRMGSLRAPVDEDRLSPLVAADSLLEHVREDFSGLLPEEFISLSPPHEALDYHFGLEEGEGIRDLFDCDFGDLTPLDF
Chain of CCAAT/enhancer-binding protein beta (Homo sapiens) (P17676 whole entry, looked up): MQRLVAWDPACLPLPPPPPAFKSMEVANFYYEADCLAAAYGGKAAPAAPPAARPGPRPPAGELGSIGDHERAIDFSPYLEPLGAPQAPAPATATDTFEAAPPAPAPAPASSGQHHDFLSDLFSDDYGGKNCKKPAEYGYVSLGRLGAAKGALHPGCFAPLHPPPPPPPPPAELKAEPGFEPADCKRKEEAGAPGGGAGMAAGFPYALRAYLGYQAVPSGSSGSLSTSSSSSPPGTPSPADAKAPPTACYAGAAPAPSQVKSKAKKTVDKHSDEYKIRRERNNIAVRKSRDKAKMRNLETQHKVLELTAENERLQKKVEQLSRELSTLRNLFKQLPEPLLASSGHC
Chain of Hepatocyte nuclear factor 3-beta (Homo sapiens) (Q9Y261 whole entry, looked up): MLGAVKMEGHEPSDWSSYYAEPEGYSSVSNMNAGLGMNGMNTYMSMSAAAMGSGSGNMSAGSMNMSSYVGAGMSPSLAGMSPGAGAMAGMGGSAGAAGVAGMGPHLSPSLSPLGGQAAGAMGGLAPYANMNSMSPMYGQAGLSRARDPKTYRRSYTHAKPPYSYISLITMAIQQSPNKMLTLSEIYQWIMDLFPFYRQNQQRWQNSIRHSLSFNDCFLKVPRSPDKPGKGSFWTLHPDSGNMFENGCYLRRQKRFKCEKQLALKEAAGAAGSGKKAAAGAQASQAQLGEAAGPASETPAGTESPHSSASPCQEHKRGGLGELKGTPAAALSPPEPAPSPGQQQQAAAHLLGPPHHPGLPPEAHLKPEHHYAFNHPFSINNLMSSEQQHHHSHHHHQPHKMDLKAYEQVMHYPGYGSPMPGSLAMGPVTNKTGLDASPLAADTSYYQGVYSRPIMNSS

The AC50 is the concentration at which the activity in the assay is half-maximal. Consider `CC1=CCC2C(=O)OC(=O)C2C1` (stereo unspecified), for which the outcome in assay [1], in assay [2], in assay [3], in [4], in assay [5] and in [7] was inactive. The compound was classed as inactive in [8], in [9], in assay [10], in [11], in assay [12] and in [13]. Also, the call in assay [14], in [15], in [16], in assay [17], in assay [18] and in assay [19] was inactive. In addition, in [6], the AC50 is 65 µM (active).

Turning to `CC(C)(C)c1cc(Cc2cc(C(C)(C)C)c(O)c(C(C)(C)C)c2)cc(C(C)(C)C)c1O`, the outcome in assay [1], in assay [2], in assay [3], in assay [4], in [5] and in [6] was inactive. Besides, the compound was classed as inactive in [7], in assay [8], in assay [9], in assay [10], in assay [11] and in assay [12]. Moreover, the compound was called inactive in assay [13], in [14], in [20], in [15], in [16] and in [17]. In addition, the outcome in [18] and in [19] was inactive.

Regarding `CCOCN(C(=O)CS(=O)(=O)O)c1c(C)cccc1CC`, the call in [1], in [2], in assay [3], in [4], in [5] and in assay [6] was inactive. The result in assay [7], in [8], in assay [9], in [10], in [11] and in [12] was inactive. Moreover, the compound was called inactive in assay [13], in [14], in [15], in [16], in assay [17] and in assay [18]. Further, the compound was called inactive in assay [19].

In the case of `O=C(c1ccccc1)c1ccc(O)cc1O`, the AC50 in assay [1] was 1.88 µM (active); in assay [4] it was 123 µM (active); in assay [15], 1.72 µM (active). The compound was called inactive in [2], in [3], in assay [5], in [6], in [7] and in assay [8]. Besides, the compound was classed as inactive in [9], in [10], in [11], in assay [12], in [13] and in [14]. The call in assay [16], in assay [17], in [18] and in assay [19] was inactive.

`OCCC(O)CO` (stereo unspecified): the compound was classed as inactive in assay [1], in assay [2], in assay [3], in assay [4], in [5] and in [6]. Also, the call in [7], in [8], in assay [9], in [10], in assay [11] and in assay [12] was inactive. For the same compound, the compound was called inactive in [13], in [14], in assay [15], in assay [16], in [17] and in [18]. Also, the call in assay [19] was inactive.
